Assay results from PMC5540273 (PLoS ONE, 2017).

Legend:
Details in all cases: concentration: 1 μM, replicates: in singlicate; n = 1
[1] = tested on: FGFR1
[2] = tested on: FGFR2
[3] = tested on: FGFR3
[4] = tested on: FGFR4
[5] = tested on: FGR
[6] = tested on: FLT1
[7] = tested on: FLT3-autoinhibited
[8] = tested on: FLT3
[9] = tested on: FLT4
[10] = tested on: FRK
[11] = tested on: FYN
[12] = tested on: GAK
[13] = tested on: T1, GCN2(Kin.Dom.2,S808G)
T1 construct: gene EIF2AK4

[14] = tested on: GRK1
[15] = tested on: T2, GRK2
T2 construct: gene ADRBK1

[16] = tested on: T3, GRK3
T3 construct: gene ADRBK2

[17] = tested on: GRK4
[18] = tested on: GRK7
[19] = tested on: GSK3A
[20] = tested on: GSK3B
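Also: KINOMEscan kinase panel screen.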

SMILES | %Inh [1] [%] | %Inh [2] [%] | %Inh [3] [%] | %Inh [4] [%] | %Inh [5] [%] | %Inh [6] [%] | %Inh [7] [%] | %Inh [8] [%] | %Inh [9] [%] | %Inh [10] [%] | %Inh [11] [%] | %Inh [12] [%] | %Inh [13] [%] | %Inh [14] [%] | %Inh [15] [%] | %Inh [16] [%] | %Inh [17] [%] | %Inh [18] [%] | %Inh [19] [%] | %Inh [20] [%]
Nc1ncnc2c1nc(-c1ccccc1)n2-c1ccccc1 [SKF-97293] | 12 | 20 | 0 | 0 | 31 | 9 | 14 | 20 | 0 | 0 | 0 | 1 | 0 | 36 | 0 | 13 | 13 | 43 | 0 | 40
Cc1ccc(C)c(NC(=O)NC2CCN(c3ccnc(Nc4ccc(F)cc4)n3)C2)c1 (stereo not drawn) [GSK1379720] | 0 | 14 | 2 | 5 | 24 | 9 | 0 | 0 | 0 | 14 | 27 | 0 | 0 | 0 | 0 | 60 | 7 | 0 | 0 | 0
FC(F)(F)c1ccc(/C=C/c2cncnc2Nc2ccc3[nH]c(Cc4ccccc4)nc3c2)cc1 [GW709199] | 20 | 0 | 0 | 4 | 34 | 12 | 0 | 19 | 0 | 10 | 10 | 0 | 0 | 11 | 0 | 0 | 18 | 0 | 39 | 0
CNC(=O)c1ccccc1Nc1nc(Nc2ccc(N3CCOCC3)cc2)ncc1Cl.Cl [GSK1576028] | 99.7 | 97.2 | 99 | 92.3 | 98.1 | 89 | 96.2 | 99.3 | 99.9 | 86 | 98.3 | 96.9 | 100 | 15 | 13 | 0 | 84 | 3 | 76 | 72
Cc1ccc(S(=O)(=O)Nc2ccc(Nc3nccc(Nc4cccc5[nH]ncc45)n3)cc2)cc1 [GSK581271] | 0 | 15 | 7 | 0 | 56 | 19 | 0 | 28 | 5 | 73 | 41 | 44 | 0 | 0 | 0 | 42 | 0 | 0 | 24 | 10
COc1cccc(NC(=O)NC2CCN(c3ccnc(Nc4cc(OC)c(OC)c(OC)c4)n3)C2)c1 (stereo not drawn) [GSK1379763] | 0 | 0 | 8 | 1 | 25 | 24 | 14 | 62 | 37 | 0 | 42 | 31 | 4 | 0 | 0 | 15 | 0 | 0 | 0 | 45
Cn1cc(-c2ccc3c(c2)CCN3C(=O)Cc2cccc(F)c2)c2c(N)ncnc21 [GSK2603358] | 0 | 0 | 0 | 0 | 46 | 63 | 0 | 66 | 6 | 0 | 0 | 16 | 33 | 0 | 0 | 36 | 0 | 0 | 4 | 12
Cc1cccc(Nc2nc(N[C@H]3CCNC3)ncc2C(N)=O)c1.Cl [GSK2197149] | 0 | 0 | 3 | 0 | 82 | 24 | 82 | 80 | 9 | 15 | 43 | 86 | 25 | 0 | 0 | 0 | 78 | 0 | 0 | 0
C[C@@H]1CC[C@@H](C(=O)Nc2ccccc2)CN1c1cc(-c2ccc3c(N)n[nH]c3c2)nc(N)n1 [GSK2286062] | 0 | 0 | 4 | 0 | 19 | 0 | 0 | 0 | 0 | 0 | 25 | 19 | 0 | 0 | 0 | 10 | 0 | 0 | 0 | 0
